Results on 17 compounds are retold here after PubChem BioAssay (Tox21).

Each structure is given as a SMILES string. Records with an inconclusive call do not appear. The source made the active and inactive calls. Unless noted, the call rests on the fitted dose curve; in most records, active means well fitted curve in the direction sought with a large enough effect in the repeat runs; inconclusive means weak or mixed curves; inactive means no such curve, though single readings can be large; an effect the other way counts as inactive or inconclusive. Positions of bridges follow the written chain, without caps; N, C: chain ends. Non-standard residues stand in square brackets, D forms with d. Residues, ends and D or L forms follow the SMILES beside them. *: point of attachment. pGlu = O=C1CC[C@@H](C(=O)O)N1; X2 = CC[C@H](C)CCCCC(=O)*; Dab = NCC[C@H](N)C(=O)O

A short description of assay [1]: qHTS assay for small molecule agonists of the p53 signaling pathway (AID 651631; calls by dose curve; further: nearly all actives have a fitted effect of over 15% in size). The procedure, abridged:
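Beta-lactamase reporter activity under p53 response elements was quantified in HCT-116 cells by FRET fluorescence, following 16 h incubation with test compounds at 37 °C and 2 h substrate development at room temperature.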
A general note: qHTS replaces the single test concentration by a dilution series.

A short description of assay [2]: qHTS assay for small molecules that induce genotoxicity in human embryonic kidney cells expressing luciferase-tagged ATAD5 (AID 651632). Further: nearly all actives have a fitted effect of over 15% in size. The procedure, abridged:
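Luminescence read-out: after 16 hr compound exposure at 37C, ATAD5-luciferase HEK293T cells received Amplite, 30 min RT, then CCD imaging. A rise in signal marks genotoxic stress.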

A short description of assay [3]: qHTS assay for small molecule agonists of the p53 signaling pathway - cell viability (AID 651633; calls by dose curve;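 further: p53RE-bla HCT reporter cells with a stable beta-lactamase p53 reporter; series mostly up to about 83 µM; nearly all actives have a fitted effect of over 30% in size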). The procedure, abridged: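 p53RE-bla cells, seeded at 4,000 per well and rested 5 h at 37 C/5% CO2, received compounds in DMSO for 16 h at 37 C. CellTiter-Glo was then added, and luminescence was read after 30 min at room temperature to gauge cytotoxicity.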
Assay [4] is described as follows: qHTS assay for small molecules that induce genotoxicity in human embryonic kidney cells expressing luciferase-tagged ATAD5 - cell viability (AID 651634; calls by dose curve; further: nearly all actives have a fitted effect of over 25% in size). The method, boiled down:
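HEK293T ATAD5-luc cells, 2,000/well; compound 15.5 hr, 37C/5% CO2; CellTiter-Fluor 30 min, 37C; fluorescence read.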

The nature of assay [5]: qHTS assay for small molecule disruptors of the mitochondrial membrane potential - cell viability (AID 720634; calls by dose curve; further: nearly all actives have a fitted effect of over 20% in size; further: potency means the concentration at half of the fitted maximal effect). The procedure, abridged: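 Luminescence from CellTiter-Glo (ATP content) gave viability in HepG2 cells, read in the same wells as the MMP dye assay after 1 hr compound exposure at 37 C.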
Assay [6] in a line: qHTS assay to test for compound auto fluorescence at 535 nm (green) in HepG2 cells (AID 720675).
Assay [7] is described as follows: qHTS assay to test for compound auto fluorescence at 460 nm (blue) in HEK293 cells (AID 720678). The method, boiled down:
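Blue read-out at excitation 405 nm and emission 460 nm follows overnight compound exposure of HEK293 cells at 37C in 5% CO2. Activity is given as auto fluorescence equivalency to triamterene.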

Assay [8] in a line: qHTS assay to test for compound auto fluorescence at 590 nm (red) in HEK293 cells (AID 720679). The procedure, abridged: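 Red channel, Ex/Em 540/590nm; signal expressed as equivalency to Rose Bengal sodium. HEK293, 2,000 cells/well, 10% dialyzed FBS; 23 nL compound pinned after 4-5 hr attachment; overnight 37C/5% CO2 before reading.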
Assay [9] can be described thus: qHTS assay for small molecule disruptors of the mitochondrial membrane potential (AID 720635). Further: potency means the concentration at half of the fitted maximal effect. The method, boiled down: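 HepG2 cells (2,000/well) attached overnight at 37C, then took compound for 1 hr at 37C, 5% CO2. Mito-MPS dye was added for 30 min; fluorescence was read at 490/535 nm (monomers) and 540/590 nm (aggregates).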
A short description of assay [10]: qHTS assay to test for compound auto fluorescence at 590 nm (red) in HepG2 cells (AID 720674). The method, boiled down:
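Compound auto-fluorescence is scored relative to Rose Bengal sodium, measured at 540/590 nm in live HepG2 cultures after 1 hr compound contact (37 C, 5% CO2).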

As to `CC[C@H](C)[C@H](NC(=O)[C@H](Cc1ccccc1)NC(=O)[C@H](C)NC(=O)[C@H](CC(=O)O)NC(=O)[C@H](CCCCN)NC(=O)[C@H](CO)NC(=O)[C@@H]1CCCN1C(=O)[C@@H]1CCC(=O)N1)C(=O)NCC(=O)N[C@@H](CC(C)C)C(=O)N[C@@H](CCSC)C(N)=O` ([pGlu]PSKDAFIGLM-NH2), the Potency result in assay [1], in [2], in [3], in assay [4], in [5] and in [6] was “inactive” in each case. Further, the Potency entry in [7] and in assay [8] was “inactive” each time.

In the case of `CCCCC(=O)O[C@H]1CC[C@H]2[C@@H]3CCc4cc(O)ccc4[C@H]3CC[C@]12C`, the Potency result in assay [1], in [2], in assay [3], in assay [10], in assay [6] and in assay [7] was “inactive” each time. In addition, the Potency entry in [8] is “inactive”. Moreover, the Potency was 29.8 µM (active) in assay [5] and 18.8 µM (active) in assay [9].

Consider `CC(C)[C@@H](N)C(=O)O`, for which the Potency entry in assay [1], in [2], in [3], in assay [5], in assay [6] and in assay [7] was “inactive” each time. Further, in assay [8], the Potency result is “inactive”.

For `O=C(O)c1ccc(NC(=O)[C@H](Cc2ccc(O)cc2)NC(=O)c2ccccc2)cc1`, the Potency result in assay [1], in [2], in assay [4], in assay [5], in [9] and in assay [10] was “inactive” each time. Further, the Potency entry in assay [6], in assay [7] and in [8] was “inactive” each time.

Take `CC(=O)c1ccc2c(c1)N(CCCN1CCN(CCO)CC1)c1ccccc1S2`: the Potency result in assay [1], in [2], in assay [3], in assay [5], in assay [10] and in [6] was “inactive” in each case. In addition, the Potency entry in assay [7] and in assay [8] was “inactive” in each case.

In the case of `CNc1cc(OC)c(C(=O)N[C@H]2CCN(Cc3ccccc3)[C@H]2C)cc1Cl`, the Potency result in assay [1], in assay [2], in assay [3], in assay [5], in [10] and in [6] was “inactive” each time. Moreover, the Potency entry in assay [7] and in assay [8] was “inactive” in each case.

In the case of `C[C@]12C=CC(=O)C=C1CC[C@@H]1[C@@H]2[C@@H](O)C[C@@]2(C)[C@H]1CC[C@]2(O)C(=O)COC(=O)CCC(=O)O`, the Potency result in assay [1], in assay [3], in [4], in assay [5], in assay [9] and in assay [10] was “inactive” throughout. The Potency result in [6], in assay [7] and in [8] was “inactive” throughout.

With `COC(=O)[C@@H](N)CS`, the Potency entry in assay [1], in assay [2], in [3], in [5], in assay [9] and in assay [10] was “inactive” in each case. The Potency result in [6], in assay [7] and in assay [8] was “inactive” each time.

Regarding `CO[C@H]1C=CO[C@@]2(C)Oc3c(C)c(O)c4c(O)c(c5c(nc6cc(C)ccn65)c4c3C2=O)NC(=O)/C(C)=C\C=C[C@H](C)[C@H](O)[C@@H](C)[C@@H](O)[C@@H](C)[C@H](OC(C)=O)[C@@H]1C`, the Potency result in assay [1], in [2], in assay [3], in assay [5], in [10] and in [6] was “inactive” in each case. Further, the Potency entry in assay [7] and in assay [8] was “inactive” in each case.

As to `CN1c2cc(O)c(N=NC(N)=O)cc2CC1S(=O)(=O)O` (centres undefined), the Potency entry in assay [1], in assay [2], in assay [3], in [5], in [10] and in assay [6] was “inactive” throughout. Further, the Potency result in assay [7] and in [8] was “inactive” each time.

With `CCCCCCCCCCCCCCCC(=O)O[C@@H]1[C@@H](O)[C@@H](O)[C@@H]([C@H](NC(=O)[C@@H]2C[C@@H](CCC)CN2C)[C@H](C)Cl)O[C@@H]1SC`, the Potency entry in assay [1], in [2], in [3], in assay [4], in assay [5] and in assay [6] was “inactive” each time. The Potency entry in [7] and in [8] was “inactive” in each case.

For the compound `CC[C@H](C)CCCCC(=O)N[C@@H](CCN)C(=O)N[C@H](C(=O)N[C@@H](CCN)C(=O)N[C@H]1CCNC(=O)[C@H]([C@@H](C)O)NC(=O)[C@H](CCN)NC(=O)[C@H](CCN)NC(=O)[C@H](CC(C)C)NC(=O)[C@@H](CC(C)C)NC(=O)[C@H](CCN)NC1=O)[C@@H](C)O` (X2-[Dab]T[Dab][Dab][Dab][dL]L[Dab][Dab]T; lactam 4-C), the Potency entry in assay [2], in [3], in assay [4], in assay [5], in assay [9] and in assay [10] was “inactive” in each case. In addition, the Potency result in assay [6], in assay [7] and in assay [8] was “inactive” in each case.

Regarding `FC(F)(F)C(F)(F)C(F)(F)C(F)(F)C(F)(F)C(F)(F)F`, the Potency entry in assay [2], in assay [3], in assay [4], in assay [5], in assay [9] and in assay [10] was “inactive” each time. In addition, the Potency result in [6], in assay [7] and in assay [8] was “inactive” in each case.

`CC(C)(C)NCC(O)CSc1nc(-c2ccc(C(N)=O)s2)cs1` (centres undefined): the Potency result in [2], in assay [3], in [4], in [5], in assay [10] and in assay [6] was “inactive” each time. The Potency entry in assay [7] and in [8] was “inactive” each time. The Potency in assay [9] was 13.3 µM (active).

As to `O=C(Nc1ccc(O)cc1)c1ccccc1O`, the Potency result in assay [1], in [3], in [4], in assay [10], in assay [6] and in [7] was “inactive” in each case. In assay [8], the Potency result was “inactive”. The Potency in assay [9] was 5.96 µM (active).

For `CC1CS(=O)(=O)CCN1/N=C/c1ccc([N+](=O)[O-])o1` (centres undefined), the Potency result in assay [2], in [3], in assay [4], in assay [5], in assay [9] and in [10] was “inactive” in each case. Further, the Potency result in assay [6], in assay [7] and in [8] was “inactive” each time.

Consider `Nc1nc2[nH]cc(CCc3ccc(C(=O)N[C@@H](CCC(=O)O)C(=O)O)cc3)c2c(=O)[nH]1`, for which the Potency result in assay [2], in assay [3], in assay [4], in [5], in [9] and in assay [10] was “inactive” throughout. Further, the Potency entry in assay [6], in assay [7] and in assay [8] was “inactive” each time.
